PubChem BioAssay
Active and inactive are the calls of the source.

What was measured:
Albumin (Bos taurus) = Albumin (Bos taurus) (UniProt P02769); assay: compounds binding labelled BSA control protein – biochemical, small-molecule microarray, Alexa647 label, 635/667 nm fluorescence, artefact control for SMM control protein annotation, profiling panel (AID 1118); settings: BSA-A647 binding, fluorescence 635 nm, higher = more signal;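 note: score merges 667 nm emission intensity and signal-to-noise per printed compound spot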
[1] = probe aXIP binding to arrayed compounds – biochemical, NeuroSMM set, 635/667 nm fluorescence, primary screen (AID 1119); settings: small-molecule microarray, higher = more signal, called active from +8 up or from −8 down;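 note: probe is the protein aXip251-270 applied at 1 µg/mL to compound-printed slides; binding of probe to printed compounds measured as 667 nm fluorescence plus signal to noise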
[2] = probe aNOTCH3 binding on compound microarray – biochemical, small-molecule microarray, 635/667 nm fluorescence, primary screen (AID 1120); settings: higher = more signal;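 note: probe is a biotin-tagged antibody raised against NOTCH3 rather than NOTCH3 protein; score merges spot fluorescence near 667 nm with spot signal to noise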
[3] = probe aNOTCH2 binding on compound microarray – biochemical, small-molecule microarray, 635/667 nm fluorescence, primary screen (AID 1121); settings: higher = more signal;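 note: score merges feature fluorescence read at 667 nm with its signal to noise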
[4] = target: Carbonic anhydrase 2 (Homo sapiens) (UniProt P00918); assay: compounds binding carbonic anhydrase 2 – biochemical, small-molecule microarray, Alexa647-labelled CAII, profiling panel (AID 1122); settings: CAII-A647 binding fluorescence, higher = more signal
[5] = COS7 lysate on small-molecule microarray, probe aHis, 635 nm (AID 1123); settings: COS7 cell lysate, fluorescence, higher = more signal;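 note: z-score combines 667nm fluorescence intensity with signal-to-noise per printed compound spot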
[6] = probe aLAP1 signal on lysate-treated microarray – cell lysate, small-molecule microarray, COS7 lysate, primary screen (AID 1124); settings: probe aLAP1, fluorescence, higher = more signal;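 note: lysate comes from COS7 cells expressing LAP1 and is applied at 0.3 µg/mL; score merges spot fluorescence near 667 nm with signal-to-noise over triplicate slides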
Sam68 (KHDRBS1) = assay: compounds binding KHDRBS1 protein – biochemical, small-molecule microarray, 635 nm fluorescence, primary screen (AID 1125); settings: higher = more signal;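 note: score merges 667 nm channel intensity with signal to noise over triplicate slides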
[7] = system: Chordin-like protein 2 (CHRDL2); assay: compounds binding chordin-like 2 – biochemical, small-molecule microarray, 635 nm fluorescence, primary screen (AID 1126); settings: fluorescence 635 nm, higher = more signal;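 note: printed compound slides probed with Chrdl2 protein at 4 µg/mL for 1 h at 4 C; score merges 667 nm emission intensity with signal to noise over three replicate slides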
[8] = target: Concanavalin-A (Canavalia ensiformis) (UniProt P02866); assay: compounds binding concanavalin A lectin – biochemical, small-molecule microarray, Alexa647 label, 635 nm, artefact control for SMM control protein annotation, primary screen (AID 1127); settings: ConA-A647 binding fluorescence, higher = more signal;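 note: z combines 667 nm emission intensity with signal-to-noise across three replicate slides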
[9] = compounds binding Alexa647 anti-His antibody – biochemical, small-molecule microarray, 635 nm fluorescence, artefact control for SMM control protein annotation, primary screen (AID 1128); settings: higher = more signal;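 note: score merges feature fluorescence with signal-to-noise for each printed compound spot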
[10] = system: Human papillomavirus type 1a E7 protein (residues 1-88); assay: HPV1a E7 small-molecule binders, primary screen, biochemical, small-molecule microarray, residues 1-88, 635 nm (AID 1129); settings: small-molecule microarray binding, fluorescence 635 nm; higher = more signal
[11] = target: Focal adhesion kinase 1 (Homo sapiens) (UniProt Q05397); assay: PTK2 protein binding on printed compound slides – biochemical, small-molecule microarray, 635/667 nm fluorescence, BSA, DTT, primary screen (AID 1130); settings: 635 nm fluorescence, higher = more signal;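 note: composite of spot emission at 667 nm and signal to noise over triplicate slides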
[12] = system: Fibrinogen (Alexa647-labelled); assay: Alexa647-fibrinogen binding to printed small molecules – biochemical, small-molecule microarray, 635/667 nm fluorescence, artefact control for SMM control-protein annotation, profiling panel (AID 1131); settings: fibrinogen-A647 binding fluorescence, higher = more signal;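 note: z-score merges 667 nm fluorescence with per-spot signal-to-noise over triplicate slides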
[13] = target: Follistatin (Homo sapiens) (UniProt P19883); assay: FST protein binding to printed compounds – biochemical, small-molecule microarray, 635/667 nm fluorescence, primary screen (AID 1132); settings: 635 nm fluorescence, higher = more signal
[14] = target: Fibroblast growth factor 2 (Homo sapiens) (UniProt P09038); assay: basic fibroblast growth factor binding to printed compounds – biochemical, small-molecule microarray, 635/667 nm fluorescence, primary screen (AID 1133); settings: FGF2, fluorescence 635/667, higher = more signal
[15] = JC-1 mitochondrial potential readout, lung cancer cells – cell-based, A549, JC-1 fluorescence, basal, 24 h, 100 nL, profiling panel (AID 1138); settings: higher = more signal;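 note: A549 lung adenocarcinoma cells under basal conditions with no added stimulus; test concentration not given here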
Lefty1 = Lefty1 protein binding to printed compounds – biochemical, small-molecule microarray, 635/667 nm fluorescence, primary screen (AID 1139); settings: fluorescence 635/667, higher = more signal
[16] = system: wheat germ agglutinin (Triticum aestivum), Alexa647-labelled; assay: Alexa647-WGA lectin binding to printed small molecules – biochemical, small-molecule microarray, 635/667 nm fluorescence, artefact control for SMM control-protein annotation, profiling panel (AID 1140); settings: WGA-A647 binding, 635 nm fluorescence, higher = more signal;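 note: score merges 667 nm feature emission with signal to noise over triplicate slides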
[17] = target: Luciferin 4-monooxygenase (Photinus pyralis) (UniProt P08659); assay: inhibition of purified Photinus pyralis luciferase – biochemical, luminescence, purified enzyme, 2006 set, primary screen (AID 1141); settings: purified firefly luciferase, SteadyGlo luminescence, 30 min; higher = more signal, called active from +8 up or from −8 down;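 note: cell-free assay with purified firefly luciferase at 100 ng per well in PBS; test concentration not given here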
Sequence of Luciferin 4-monooxygenase (Photinus pyralis) (P08659 whole entry, looked up): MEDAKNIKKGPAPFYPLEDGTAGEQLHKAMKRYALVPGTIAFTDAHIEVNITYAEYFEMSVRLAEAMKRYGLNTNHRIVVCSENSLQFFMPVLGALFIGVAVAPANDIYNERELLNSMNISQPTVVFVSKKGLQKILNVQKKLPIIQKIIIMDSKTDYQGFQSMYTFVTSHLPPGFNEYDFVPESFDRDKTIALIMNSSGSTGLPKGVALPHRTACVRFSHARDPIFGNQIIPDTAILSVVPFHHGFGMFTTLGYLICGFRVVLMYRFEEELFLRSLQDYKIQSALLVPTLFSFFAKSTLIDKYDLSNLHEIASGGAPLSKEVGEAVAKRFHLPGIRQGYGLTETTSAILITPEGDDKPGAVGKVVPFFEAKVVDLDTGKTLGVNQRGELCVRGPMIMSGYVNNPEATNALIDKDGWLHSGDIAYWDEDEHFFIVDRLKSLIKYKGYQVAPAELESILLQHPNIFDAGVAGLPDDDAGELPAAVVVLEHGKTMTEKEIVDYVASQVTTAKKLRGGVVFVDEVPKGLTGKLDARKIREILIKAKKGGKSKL

Sequence of Albumin (Bos taurus) (P02769 whole entry, looked up): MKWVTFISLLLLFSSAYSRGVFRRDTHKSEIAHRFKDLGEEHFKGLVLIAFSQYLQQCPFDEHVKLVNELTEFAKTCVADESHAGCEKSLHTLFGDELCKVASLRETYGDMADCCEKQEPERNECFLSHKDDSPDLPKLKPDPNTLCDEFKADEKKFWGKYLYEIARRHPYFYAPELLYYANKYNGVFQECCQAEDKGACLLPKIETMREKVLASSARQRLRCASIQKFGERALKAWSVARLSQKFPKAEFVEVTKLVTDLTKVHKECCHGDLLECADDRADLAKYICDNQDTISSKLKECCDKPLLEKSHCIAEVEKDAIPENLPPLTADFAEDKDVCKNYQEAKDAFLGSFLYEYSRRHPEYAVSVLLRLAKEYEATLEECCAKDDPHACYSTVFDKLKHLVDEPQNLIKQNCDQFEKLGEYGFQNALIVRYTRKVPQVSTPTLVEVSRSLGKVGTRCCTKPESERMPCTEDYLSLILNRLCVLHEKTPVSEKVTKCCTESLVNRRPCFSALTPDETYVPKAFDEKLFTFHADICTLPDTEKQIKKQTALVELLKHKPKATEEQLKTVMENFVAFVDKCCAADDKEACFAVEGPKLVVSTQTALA
Sequence of Fibroblast growth factor 2 (Homo sapiens) (P09038 whole entry, looked up): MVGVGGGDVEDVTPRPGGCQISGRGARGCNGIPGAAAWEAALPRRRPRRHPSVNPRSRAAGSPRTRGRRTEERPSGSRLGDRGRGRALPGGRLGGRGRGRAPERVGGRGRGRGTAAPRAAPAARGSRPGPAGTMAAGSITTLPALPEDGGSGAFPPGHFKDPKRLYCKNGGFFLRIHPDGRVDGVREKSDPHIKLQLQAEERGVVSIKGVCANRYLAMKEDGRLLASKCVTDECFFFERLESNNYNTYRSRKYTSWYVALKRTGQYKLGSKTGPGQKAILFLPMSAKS
Sequence of Focal adhesion kinase 1 (Homo sapiens) (Q05397 whole entry, looked up): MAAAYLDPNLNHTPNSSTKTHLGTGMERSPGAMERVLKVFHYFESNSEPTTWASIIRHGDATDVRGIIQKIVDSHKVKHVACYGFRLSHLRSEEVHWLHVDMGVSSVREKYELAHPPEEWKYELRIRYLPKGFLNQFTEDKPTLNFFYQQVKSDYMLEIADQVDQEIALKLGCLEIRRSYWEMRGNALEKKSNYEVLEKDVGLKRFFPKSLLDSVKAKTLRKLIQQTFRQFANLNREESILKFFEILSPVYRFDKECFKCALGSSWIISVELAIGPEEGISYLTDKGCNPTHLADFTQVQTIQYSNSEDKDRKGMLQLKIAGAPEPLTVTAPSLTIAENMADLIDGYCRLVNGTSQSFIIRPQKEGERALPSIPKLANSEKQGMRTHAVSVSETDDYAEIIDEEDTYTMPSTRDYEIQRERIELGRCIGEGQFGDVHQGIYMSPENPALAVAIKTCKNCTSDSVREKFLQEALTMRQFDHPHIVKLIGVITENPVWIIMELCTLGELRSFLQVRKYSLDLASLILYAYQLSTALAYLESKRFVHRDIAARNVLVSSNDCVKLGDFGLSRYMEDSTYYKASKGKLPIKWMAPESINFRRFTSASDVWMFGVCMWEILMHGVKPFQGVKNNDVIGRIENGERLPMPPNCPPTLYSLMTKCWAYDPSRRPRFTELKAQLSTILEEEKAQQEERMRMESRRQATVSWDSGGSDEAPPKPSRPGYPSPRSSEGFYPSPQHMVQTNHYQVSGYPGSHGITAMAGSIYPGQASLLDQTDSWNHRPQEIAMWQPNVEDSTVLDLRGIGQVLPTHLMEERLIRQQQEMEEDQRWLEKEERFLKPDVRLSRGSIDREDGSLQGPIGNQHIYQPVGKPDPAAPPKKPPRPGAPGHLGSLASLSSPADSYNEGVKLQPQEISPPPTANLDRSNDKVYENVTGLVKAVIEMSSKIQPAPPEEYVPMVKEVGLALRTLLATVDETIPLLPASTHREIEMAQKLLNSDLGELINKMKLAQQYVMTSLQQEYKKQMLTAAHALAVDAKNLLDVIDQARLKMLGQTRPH
Sequence of Concanavalin-A (Canavalia ensiformis) (P02866 whole entry, looked up): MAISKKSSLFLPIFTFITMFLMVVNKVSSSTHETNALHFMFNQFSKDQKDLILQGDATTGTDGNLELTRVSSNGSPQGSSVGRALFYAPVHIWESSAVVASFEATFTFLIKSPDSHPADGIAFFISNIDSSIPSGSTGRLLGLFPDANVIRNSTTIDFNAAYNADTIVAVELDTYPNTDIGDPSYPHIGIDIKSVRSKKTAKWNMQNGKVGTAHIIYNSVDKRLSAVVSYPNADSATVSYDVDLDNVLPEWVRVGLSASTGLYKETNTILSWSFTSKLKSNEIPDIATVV
Sequence of Follistatin (Homo sapiens) (P19883 whole entry, looked up): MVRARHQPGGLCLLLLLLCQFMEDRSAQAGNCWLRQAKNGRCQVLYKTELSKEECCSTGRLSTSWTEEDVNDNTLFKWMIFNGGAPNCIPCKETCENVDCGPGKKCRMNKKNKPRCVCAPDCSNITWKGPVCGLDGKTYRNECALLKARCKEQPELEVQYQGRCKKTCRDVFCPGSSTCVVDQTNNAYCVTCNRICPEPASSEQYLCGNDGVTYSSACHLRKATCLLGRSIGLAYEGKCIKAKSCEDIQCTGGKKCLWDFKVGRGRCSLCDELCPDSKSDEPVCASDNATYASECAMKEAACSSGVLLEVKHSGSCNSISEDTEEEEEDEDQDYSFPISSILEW

Row | SMILES | composite z-score (Albumin (Bos taurus)) | composite Z-score [1] | composite z-score [2] | composite z-score [3] | composite z-score [4] | composite z-score [5] | composite z-score [6] | composite z-score (Sam68 (KHDRBS1)) | composite z-score [7] | composite z-score [8] | composite z-score [9] | composite z-score [10] | composite z-score [11] | composite z-score [12] | composite z-score [13] | composite z-score [14] | z-score [15] | composite z-score (Lefty1) | composite z-score [16] | z-score [17]
1 | COC(=O)C=CCCc1coc(C=CCNC(=O)OC)n1 | 0.266 | 0.103 (inactive) | 0.482 | 0.16 | 0.492 | 0.32 | 0.146 | 0.654 | 1.34 | -0.0726 | 0.803 | -0.259 | 0.256 | 0.247 | 1.15 | 1.04 | -1.15 | 1.37 | 0.0559 | 0.122 (inactive)
2 | CO[C@@H]1COC(=O)[C@H](CCSC)NC(=O)CC=C[C@@H](C)COC(=O)[C@H](C)NC(=O)CC=C[C@H]1C | -1.04 | 0.327 (inactive) | 0.187 | -0.0907 | -0.0169 | -0.395 | 0.36 | 1.28 | 1.15 | -0.19 | -0.229 | 0.255 | -0.342 | -0.433 | 0.96 | 1.62 | 0.812 | 1.2 | -0.543 | -1.2 (inactive)
3 | COC(=O)[C@H](C)NC(=O)CCC1CC(OC(=O)NCc2ccc3c(c2)OCO3)CC2(CCCC(COC(=O)NCCc3ccccc3OC)O2)O1 (stereo not given in full) | 0.159 | 0.0923 (inactive) | -0.125 | -0.0646 | 0.472 | 1.36 | 0.117 | 0.735 | -0.0443 | -0.706 | 0.911 | 0.638 | -0.122 | 0.626 | -0.0381 | -0.0304 | 0.159 | -0.0317 | 0.817 | 0.559 (inactive)
4 | CCCCC#C[C@@H]1C=C[C@H](Oc2cc(OC)c(OC)c(OC)c2)[C@@H](COC(=O)OCC)O1 | 0.227 | 0.0299 (inactive) | -0.128 | -0.0907 | -0.165 | -0.642 | 0.211 | -0.25 | 0.251 | -0.0793 | 0.054 | -0.637 | -0.253 | 0.388 | 0.135 | 0.265 | 2.36 | 0.386 | -0.0925 | -1.12 (inactive)
5 | COC(=O)CC=C[C@@H](C)[C@@H](C=NO[C@@H](C)c1cn([C@H](CO)Cc2ccccc2)nn1)OC | 0.943 | -0.452 (inactive) | -0.0069 | -0.103 | -0.225 | -0.274 | 0.137 | 0.695 | 0.664 | -0.61 | 2.93 | 0.168 | -0.0296 | 0.578 | 0.293 | 0.411 | 0.269 | 0.579 | 0.084 | -2.11 (inactive)
6 | COc1ccc(O[C@H]2C=C[C@@H](c3ccccc3)O[C@@H]2CON=C(C)CCN2CCc3nc(-c4ccccc4)c(-c4ccccc4)cc3C2)cc1 | 0.628 | -0.508 (inactive) | -0.085 | -0.18 | -0.117 | -0.0458 | -0.251 | -0.83 | -0.163 | 0.799 | 1.38 | -0.536 | 0.119 | 0.948 | 0.477 | 0.0194 | 1.87 | 0.269 | 0.0216 | 0.84 (inactive)
7 | CC[C@@H](c1ccccc1)n1c(=O)n2n(c1=O)[C@H]1[C@H](O)[C@@H]3O[C@@H]3C(=O)[C@H]1CC2 | 0.208 | 0.214 (inactive) | -0.0745 | -0.135 | -0.245 | -0.372 | -0.262 | 0.0274 | 0.673 | 0.576 | -0.276 | 0.0346 | 0.0786 | -0.0351 | 0.295 | 0.319 | 0.276 | 0.387 | 0.13 | -1.23 (inactive)
8 | COc1cccc([C@H]2Oc3ccc(OC)cc3C(=NOC[C@@H](O)COCc3ccco3)[C@@H]2O)c1 | -0.859 | -0.874 (inactive) | -0.235 | -0.0942 | -1.02 | -1.34 | -0.446 | -2.24 | 0.655 | -3.36 | 0.232 | -1.3 | 0.3 | -2.19 | -0.707 | -0.51 | -0.843 | -0.488 | -0.418 | -2.4 (inactive)
9 | CCOC(=O)C1=NO[C@@]2(C=C(Br)C3(OCCCO3)[C@H]3O[C@H]32)C1 | -1.04 | 0.44 (inactive) | 0.0962 | -0.14 | 0.486 | 0.336 | -0.145 | -0.268 | 1.52 | 0.313 | 0.968 | 0.228 | 0.0306 | 0.982 | 1.43 | 1.14 | -0.0326 | 1.04 | 0.818 | -0.279 (inactive)
10 | COC(=O)CC=C[C@H](C)[C@@H](OCc1cccc(Br)c1)[C@@H](C)[C@H](OC)C1CCCCC1 | -1.15 | 0.143 (inactive) | -0.0914 | -0.124 | 0.0679 | -0.504 | -0.0998 | -0.446 | 0.652 | -1.23 | 0.0864 | -1.06 | -0.484 | -1.74 | 0.22 | -0.0877 | 1.74 | 0.525 | 0.325 | -3.27 (inactive)
11 | O=C1[C@H]2[C@H]3[C@H](O)[C@H](O)CC(=NOC[C@@H](O)COCc4ccco4)[C@@H]3CC[C@H]2C(=O)N1C[C@@H]1CCCO1 | 0.63 | 0.381 (inactive) | -0.0345 | -0.0986 | -0.267 | 0.155 | 0.174 | 0.902 | 1.53 | -0.281 | 0.142 | -0.12 | -0.288 | -0.652 | 0.907 | 1.34 | -0.00687 | 1.17 | -0.559 | 0.31 (inactive)
